Shown are actives, neighbours in structure and some others; about 3.5% of the full set was active somewhere.
Mtb FBA inh – Mtb FBA enzyme inhibitors, primary screen, biochemical, fluorescence, strain H37Rv | AID 588726, 2011 | hit rate 2.3% among 360,000 | purified M. tuberculosis FBA, fluorescence read-out | inhibition, % at 1 µM | Fructose-bisphosphate aldolase (Mycobacterium tuberculosis (strain ATCC 25618 / H37Rv)), …;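 further: 0% = vehicle and 100% = reference inhibitor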
Mtb hypoxia rep – PubChem AID 1159583 | hit rate 0.1% among 300,000 | M. tuberculosis hypoxia-regulated fluorescent reporter, fluorescence | fluorescence inhibition, % (concentration not given with the values); in the data active means fluorescence inhibition mostly above about 23%, no sharp cut-off; inactive means mostly below about 17%
GDH-TPI counter-1 – GDH-TPI coupling enzyme inhibitors, primary screen, artefact control for M. tuberculosis FBA inhibitor project, biochemical, absorbance, full deck; GDH-TPI coupled enzyme counterscreen, NADH absorbance; hit rate 1.2% among 360,000; inhibition, % at 4.8 µM; in the data active means inhibition above about 30%;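 further: 0% = DMSO wells and 100% = wells lacking the enzyme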
FadD28 FP inh – inhibitors of FadD28 bisubstrate probe binding, primary screen, biochemical, fluorescence polarization, single point; AID 588549, 2011; hit rate 0.22% among 360,000; inhibition, % at 12.5 µM; Mycobacterium tuberculosis FadD28 fatty-acid-AMP ligase; in the data active means inhibition above about 8.5%, passing the limit was not always enough
UGM FP inh – M. tuberculosis UGM enzyme inhibitors, primary screen, biochemical, fluorescence polarization, single point; inhibition, % at 10 µM; UDP-galactopyranose mutase (Mycobacterium tuberculosis (strain ATCC 25618 / H37Rv)), …; hit rate 0.06% among 320,000; purified UGM, fluorescence polarization probe displacement; AID 504406, 2011; in the data active means inhibition above about 10%, passing the limit was not always enough
Target sequence (P9WIQ1 whole entry, looked up): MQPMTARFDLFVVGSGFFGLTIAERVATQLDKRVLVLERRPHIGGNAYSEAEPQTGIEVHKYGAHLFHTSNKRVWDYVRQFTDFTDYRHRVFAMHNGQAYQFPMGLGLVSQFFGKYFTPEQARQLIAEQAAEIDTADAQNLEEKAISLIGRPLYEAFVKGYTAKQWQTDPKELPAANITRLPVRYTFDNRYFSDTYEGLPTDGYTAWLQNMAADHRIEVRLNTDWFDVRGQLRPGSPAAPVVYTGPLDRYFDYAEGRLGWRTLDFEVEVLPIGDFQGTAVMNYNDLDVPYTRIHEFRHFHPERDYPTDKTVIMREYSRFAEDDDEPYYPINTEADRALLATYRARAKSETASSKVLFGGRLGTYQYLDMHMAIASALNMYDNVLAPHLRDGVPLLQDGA
Rv3671c protease – Rv3671c serine protease inhibitors, primary screen, biochemical, fluorescence polarization, M. tuberculosis H37Rv | P9WHR9 | inhibition, % at 5.96 µM | hit rate 0.048% among 320,000 | AID 2606, 2010; in the data active means inhibition above about 38%;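 further: extracellular domain of Rv3671c used as enzyme; 0% = enzyme with DMSO and 100% = no enzyme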
Mtb FBA inh conf – M. tuberculosis aldolase blockers, biochemical, fluorescence, strain H37Rv, confirmation | inhibition, % at 1 µM | hit rate 78% among 5,600 | purified M. tuberculosis FBA, fluorescence read-out | shares compounds with Mtb FBA inh | AID 651616, 2012;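 further: 0% = vehicle wells and 100% = reference inhibitor wells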
GDH-TPI counter-2 – GDH-TPI coupling enzyme inhibitors, artefact control for M. tuberculosis FBA inhibitor project, biochemical, fluorescence, high throughput; shares compounds with Mtb FBA inh; GDH-TPI coupled enzyme counterscreen; inhibition, % at 1 µM; hit rate 81% among 5,600; AID 652141, 2013; in the data active means inhibition above about 10%
* = called active by the depositor. Unless noted, no stated cut-off is given here; in the data, active means inhibition above about 27%; inactive means the rest.

Screening COc1ccc(C(=O)NCCc2ccccc2)cc1OC returned Mtb FBA inh 2, Mtb hypoxia rep -8, GDH-TPI counter-1 4, FadD28 FP inh 0, UGM FP inh 0 and Rv3671c protease 0.
Screening Nc1ccccc1C(=O)NCc1ccc(Cl)cc1 returned Mtb FBA inh 49*, Mtb hypoxia rep 10, GDH-TPI counter-1 11, FadD28 FP inh 0, UGM FP inh -1, Rv3671c protease 5, Mtb FBA inh conf 161* and GDH-TPI counter-2 139*.
`CCOc1ccc(/C=N/n2cc(-c3ccccc3)[nH]c2=S)cc1` gave Mtb FBA inh 67*, GDH-TPI counter-1 29, FadD28 FP inh 2, UGM FP inh 1, Rv3671c protease 7, Mtb FBA inh conf 89* and GDH-TPI counter-2 80*.
`CCCCCn1c(N)c(C(=O)NCCN2CCOCC2)c2nc3ccccc3nc21` gave Mtb FBA inh 65*, GDH-TPI counter-1 8, FadD28 FP inh -6, UGM FP inh 0, Rv3671c protease 4, Mtb FBA inh conf active and GDH-TPI counter-2 active.
`COc1ccc2nc(C=NNC(=O)CCNC(=O)OC(C)(C)C)ccc2c1` gave Mtb hypoxia rep 19.
`CCOC(=O)c1ccc(N2C=C(C(=O)OC)C(c3cccc(O)c3)C(C(=O)OC)=C2)cc1` gave Mtb FBA inh 111*, Mtb hypoxia rep 3, GDH-TPI counter-1 7, FadD28 FP inh -1, UGM FP inh 1, Rv3671c protease -3, Mtb FBA inh conf 97* and GDH-TPI counter-2 81*.
`O=C(O)c1ccc(NN=Cc2cc3cc4c(cc3nc2Cl)OCCO4)cc1` gave Mtb hypoxia rep -3.
For COc1cc(C=NNC(=O)c2cccc3ccccc23)ccc1OCC(N)=O the results were Mtb hypoxia rep 11.
For C=C(Cl)COc1ccc2c(C)cc(=O)oc2c1 the results were Mtb FBA inh 19, Mtb hypoxia rep 6, GDH-TPI counter-1 6, FadD28 FP inh -1, UGM FP inh 1 and Rv3671c protease -6.
COc1ccc(C=NNC(=O)CC(=O)NN=Cc2ccc(OC)cc2)cc1 was read as Mtb hypoxia rep -8.
For COc1cccc2c1OC(=NO)C(C(=O)Nc1ccc(C)cc1)C2 (centres undefined) the results were Mtb hypoxia rep 4.
COc1cccc(-c2c(C(=O)O)cc(O)c3ccc(OC)cc23)c1 was read as Mtb FBA inh 34*, Mtb hypoxia rep 3, GDH-TPI counter-1 18, FadD28 FP inh -3, Mtb FBA inh conf 6 and GDH-TPI counter-2 1.
Cc1cc(=O)oc2cc(OCC(=O)N3CCOCC3)c(Cl)cc12 was read as Mtb FBA inh 109*, Mtb hypoxia rep 12, GDH-TPI counter-1 17, FadD28 FP inh -4, UGM FP inh 1, Rv3671c protease -1, Mtb FBA inh conf active and GDH-TPI counter-2 active.
NC(CO)c1cn(C(CCC(=O)O)C(=O)N2CCNCC2)nn1 (centres undefined) was read as Mtb hypoxia rep 10.

Source: PubChem BioAssay (several laboratories)
